Screening data: PubChem BioAssay, National Center for Advancing Translational Sciences (NCATS)
This is a sample that favours compounds with a hit; in the whole collection about 8.7% have one here.
Pf growth 48h: inhibits P. falciparum growth in the first generation, 48 h; P. falciparum luciferase growth in erythrocytes, 48 h; Potency, µM (titrated, usually from 28.7 µM), inactives show at the top dose activity change, negative = inhibition, actives largely listed as inhibitors; AID 504832; hit rate 5.9% among 310,000
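Growth was read as firefly luciferase luminescence after a 48 h, 37 C, 5% CO2 exposure of compounds to reporter-bearing P. falciparum cultures (0.1% parasitemia, 2% hematocrit final) in Albumax-supplemented RPMI 1640.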
Pf growth 96h: inhibits malaria parasite growth, 96 h; hit rate 6.9% among 320,000; AID 504834; Potency, µM (titrated, usually from 28.7 µM), without a hit: at the top dose activity change, negative = inhibition, actives largely listed as inhibitors; P. falciparum luciferase reporter growth, 96 h
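Readout is luminescence from an integrated firefly luciferase in P. falciparum. Red cells, 2% hematocrit and 0.05% parasitemia final, were cultured with compound through two parasite generations (96 hours) at 37 C, 5% CO2.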
VACV mCherry inh: inhibitors of vaccinia virus infection (mCherry reporter signal); Vaccinia virus mCherry reporter infection, fluorescence; Potency, µM (doses to about 36.5 µM), for inactives: at the top dose activity change, negative = inhibition, most hits filed as inhibitors; hit rate 0.63% among 310,000; AID 720579; calls by dose curve; tested in A549 cells; also: nearly all actives have a fitted effect of over 35% in size
Vaccinia Venus: vaccinia inhibition (Venus reporter); Vaccinia virus Venus reporter expression, fluorescence; Potency, µM (highest dose often 36.5 µM), inactives show top-dose activity change, negative = inhibition, actives largely listed as inhibitors; hit rate 0.46% among 330,000; calls by dose curve; tested in A549 cells; also: nearly all actives have a fitted effect of over 30% in size
AMA1-RON2 inh: AMA1-RON2 (P. falciparum) interaction inhibition | AlphaScreen AMA1-biotinylated RON2 peptide binding | Potency, µM (series often up to 58.2 µM), for the others: at the highest dose activity change, negative = inhibition, actives largely listed as inhibitors | hit rate 0.2% among 360,000;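 also: 0% = vehicle wells and -100% = peptide control; nearly all actives have a fitted effect of over 45% in size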
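AMA1 (3D7) with his tag at 25 nM final met compounds first, then biotinylated RON2 peptide at 25 nM; detection used donor plus acceptor beads, 10 µg/mL apiece, read by AlphaScreen after 30 min at room temperature.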
Active calls of the source: *. Unless noted, calls follow the shape of the dose curve; as a rule, active = well fitted curve in the direction sought with a large enough effect; inconclusive = small, poorly fitted or top-dose-only effect, or another doubt; inactive = no such curve, though single readings can be large; an effect the other way counts as inactive or inconclusive. Unless noted, % is scaled to controls: 0 for no effect and ±100 for the full control effect; potency is read from the fitted curve at half-maximal effect.

For CCOC(=O)c1ccc(NC2c3ccccc3C(=O)N2c2ccccn2)cc1 (configuration not stated) the results were Pf growth 96h 10µM*, VACV mCherry inh -17%, Vaccinia Venus -15% and AMA1-RON2 inh 13%.
Screening Cc1cnc(C)c(-c2cccc3c2OC(CNC(=O)/C=C/c2ccncc2)C3)n1 (configuration not stated) returned VACV mCherry inh -12% and Vaccinia Venus 1%.
For COc1ccc2cc(CN(CCc3ccccc3)Cc3nnnn3Cc3ccco3)c(=O)[nH]c2c1 the results were Pf growth 48h 6.6µM*, Pf growth 96h 8%, Vaccinia Venus -13% and AMA1-RON2 inh -3%.
Screening COc1ccccc1C1CC(c2ccccc2)=NN1C(=S)Nc1ccccc1 (configuration not stated) returned Pf growth 48h 3.3µM*, Pf growth 96h inconclusive, VACV mCherry inh -8%, Vaccinia Venus -3% and AMA1-RON2 inh -9%.
Screening O=[N+]([O-])c1cc(/C=N\Nc2nc(-c3ccccc3)cs2)ccc1O returned Pf growth 48h 12µM*, Pf growth 96h 31%, VACV mCherry inh inconclusive, Vaccinia Venus 2% and AMA1-RON2 inh 15%.
NCCCNc1ccc(Br)cn1 was read as VACV mCherry inh inactive and Vaccinia Venus -13%.
Screening NS(=O)(=O)c1ccc(NC(=O)N2c3ccccc3Sc3ccccc32)cc1 returned Pf growth 48h inconclusive, Pf growth 96h 2.3µM*, VACV mCherry inh -28%, Vaccinia Venus -23% and AMA1-RON2 inh -6%.
CC(C(=O)NCCC1=CCCCC1)N1C(=O)c2ccccc2C1=O (configuration not stated) was read as Pf growth 48h -18%, Pf growth 96h 5.9µM*, VACV mCherry inh -7%, Vaccinia Venus -7% and AMA1-RON2 inh 7%.
Cn1nc(C(=O)Nc2ccc(Cl)c(S(=O)(=O)N3CCOCC3)c2)c2ccccc2c1=O was read as Pf growth 48h inconclusive, Pf growth 96h inconclusive and AMA1-RON2 inh 0%.
Screening COCCN(C(=O)CC1C(=O)NCCN1CC(c1ccccc1)c1ccccc1)C(C)C (configuration not stated) returned Pf growth 48h inconclusive, Pf growth 96h 10µM* and AMA1-RON2 inh 11%.
`Cc1cc(=O)[nH]c(SCc2nnnn2-c2ccc(Cl)cc2)n1` gave Pf growth 48h 13%, Pf growth 96h 28%, VACV mCherry inh -4%, Vaccinia Venus -12% and AMA1-RON2 inh 0%.
For CCC1(C)CC(CCN(Cc2ccco2)C(C)=O)(c2ccccc2)CCO1 (configuration not stated) the results were Pf growth 48h inconclusive, Pf growth 96h 4.1µM*, VACV mCherry inh -3%, Vaccinia Venus -17% and AMA1-RON2 inh -4%.
Screening CN(C)CCCNC(=O)c1ccc(-c2nc(-c3ccc(Cl)cc3)cs2)cc1 returned Pf growth 48h 2.6µM*, Pf growth 96h 1.5µM*, VACV mCherry inh inconclusive, Vaccinia Venus 22µM* and AMA1-RON2 inh 7%.
Cn1cnc(S(=O)(=O)N2CCCC(C(=O)NCc3ccccc3Cl)C2)c1 (configuration not stated) was read as VACV mCherry inh -12% and Vaccinia Venus -2%.
Screening O=C(NCc1ccccc1)c1ccc2c(c1)CCN2S(=O)(=O)c1ccc(Cl)cc1 returned VACV mCherry inh -17% and Vaccinia Venus -8%.
CCc1cc(=O)oc2c(CN3CCCC3)c(O)c(Cl)cc12 was read as Pf growth 48h 17% and AMA1-RON2 inh 19%.
Screening CC(C)(C)CC(=O)NCC(c1ccc2c(c1)OCO2)N1CCN(c2ccccc2)CC1 (configuration not stated) returned VACV mCherry inh -2% and Vaccinia Venus 0%.
`Cc1ccc(NC(=O)C(Cc2ccccc2)NS(=O)(=O)c2cccc3nsnc23)c(C)c1` (configuration not stated) gave VACV mCherry inh -14% and Vaccinia Venus -11%.
`CCOc1ccc(CCNC(=O)c2nnc(Cc3cc(OC)c(OC)c(OC)c3)o2)cc1OCC` gave VACV mCherry inh -12% and Vaccinia Venus -10%.
